This is part of a sample that, as a whole, favours compounds with a hit. Of some 83,000 tested, about 20% had one in any assay.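 Percent growth is the endpoint: 0 to 100 indicates growth inhibition (40 means 60% inhibition), 0 means no net growth, and negative values indicate cell death.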 Calls of active or inactive are those of the source. Rule for the calls: active = growth percent below 10; inactive = the rest.
What was measured:
Experiment in all cases: NCI-60 one-dose screen, 48 h (100 = growth as untreated, 0 = no growth, -100 = all killed)
Details in all cases: 10 µM
HCT-15 colon = tested on: HCT-15 colon
HT29 colon = tested on: HT29 colon
SNB-75 CNS = tested on: SNB-75 CNS
SNB-19 CNS = tested on: SNB-19 CNS
U251 CNS = tested on: U251 CNS
PC-3 prostate = tested on: PC-3 prostate
SK-MEL-5 melanoma = tested on: SK-MEL-5 melanoma
UACC-62 melanoma = tested on: UACC-62 melanoma
LOX IMVI melanoma = tested on: LOX IMVI melanoma
SK-MEL-28 melanoma = tested on: SK-MEL-28 melanoma
SK-MEL-2 melanoma = tested on: SK-MEL-2 melanoma
UO-31 renal = tested on: UO-31 renal
A498 renal = tested on: A498 renal
CCRF-CEM leukemia = tested on: CCRF-CEM leukemia
MOLT-4 leukemia = tested on: MOLT-4 leukemia
EKVX NSCLC = tested on: EKVX NSCLC
SN12C renal = tested on: SN12C renal
TK-10 renal = tested on: TK-10 renal
ACHN renal = tested on: ACHN renal
CAKI-1 renal = tested on: CAKI-1 renal

Measured: growth

Cc1ccc(NC(=O)N2CCCCC2)cc1[N+](=O)[O-]
active: CCRF-CEM leukemia 7.44%
inactive: HCT-15 colon 96% | HT29 colon 103% | SNB-75 CNS 90.5% | SNB-19 CNS 98.4% | U251 CNS 101% | PC-3 prostate 76.6% | SK-MEL-5 melanoma 103% | UACC-62 melanoma 86.7% | LOX IMVI melanoma 97% | SK-MEL-28 melanoma 105% | SK-MEL-2 melanoma 119% | UO-31 renal 77.6% | A498 renal 107% | MOLT-4 leukemia 137%

CCCCCOC(=O)Nc1nc(=O)n(C2O[C@H](C)[C@@H](O)[C@H]2O)cc1F (some centres not stated)
inactive: HCT-15 colon 101% | HT29 colon 99.9% | SNB-75 CNS 77.1% | SNB-19 CNS 101% | U251 CNS 94.8% | PC-3 prostate 90.9% | SK-MEL-5 melanoma 99.8% | UACC-62 melanoma 95% | LOX IMVI melanoma 100% | SK-MEL-28 melanoma 115% | EKVX NSCLC 99.2% | SN12C renal 99.5% | UO-31 renal 82.1% | TK-10 renal 98.5% | ACHN renal 99.6% | CAKI-1 renal 90.5% | A498 renal 82.3% | CCRF-CEM leukemia 96.7% | MOLT-4 leukemia 103%

CSc1nc(S(C)(=O)=O)nc2[nH]c(=O)[nH]c12
inactive: HCT-15 colon 94.9% | HT29 colon 99.5% | SNB-75 CNS 97% | SNB-19 CNS 99.8% | U251 CNS 105% | PC-3 prostate 106% | SK-MEL-5 melanoma 103% | UACC-62 melanoma 98.9% | LOX IMVI melanoma 108% | SK-MEL-28 melanoma 126% | SK-MEL-2 melanoma 106% | SN12C renal 95.9% | TK-10 renal 119% | ACHN renal 97.7% | A498 renal 118% | CCRF-CEM leukemia 117% | MOLT-4 leukemia 116%

Nc1ccc(/C=N/Nc2ccnc3c(O)cccc23)c2cccnc12
active: U251 CNS 4.7% | LOX IMVI melanoma -72.9%
inactive: HCT-15 colon 26.1% | HT29 colon 56.8% | SNB-75 CNS 69.9% | SNB-19 CNS 72.7% | PC-3 prostate 34.8% | SK-MEL-5 melanoma 82.3% | UACC-62 melanoma 95.2% | SK-MEL-28 melanoma 90.9% | SK-MEL-2 melanoma 74.1% | SN12C renal 76.9% | UO-31 renal 55.8% | TK-10 renal 97.7% | ACHN renal 52.9% | A498 renal 118% | CCRF-CEM leukemia 14.4% | MOLT-4 leukemia 14.5%

O=S(=O)(O)c1cccc(Nc2ccc3ccccc3c2)c1
inactive: HCT-15 colon 110% | HT29 colon 99% | SNB-75 CNS 78.2% | SNB-19 CNS 96.3% | U251 CNS 95.5% | PC-3 prostate 79% | SK-MEL-5 melanoma 99% | UACC-62 melanoma 88.1% | LOX IMVI melanoma 93.4% | SK-MEL-28 melanoma 108% | SK-MEL-2 melanoma 93.7% | SN12C renal 92.5% | UO-31 renal 68.9% | TK-10 renal 115% | ACHN renal 98% | A498 renal 96.7% | CCRF-CEM leukemia 95.6% | MOLT-4 leukemia 95.3%

C[C@@H](O)[C@H]1C(=O)N2C(C(=O)O)=C(SCCN=CN)C[C@H]12
active: HCT-15 colon 8.86% | HT29 colon -3.23% | SNB-75 CNS 0.941% | SNB-19 CNS 8.6% | U251 CNS 2.44% | PC-3 prostate 1.74% | SK-MEL-5 melanoma -87.2% | UACC-62 melanoma -38.8% | LOX IMVI melanoma -42.6% | SK-MEL-28 melanoma -41.3% | EKVX NSCLC 7.62% | SN12C renal 2.27% | UO-31 renal -50.4% | TK-10 renal -0.459% | ACHN renal -30.6% | CAKI-1 renal -28.2% | A498 renal -36.4% | CCRF-CEM leukemia 4.2% | MOLT-4 leukemia -13.9%

CC(C)Cc1ccc([C@H](C)C(=O)O)cc1
inactive: HCT-15 colon 97% | HT29 colon 106% | SNB-75 CNS 79.4% | SNB-19 CNS 108% | U251 CNS 101% | PC-3 prostate 93.6% | SK-MEL-5 melanoma 102% | UACC-62 melanoma 103% | LOX IMVI melanoma 101% | SK-MEL-28 melanoma 109% | EKVX NSCLC 104% | SN12C renal 103% | UO-31 renal 86.5% | TK-10 renal 100% | ACHN renal 108% | CAKI-1 renal 93.7% | A498 renal 99.1% | CCRF-CEM leukemia 102% | MOLT-4 leukemia 90.5%

Cc1cc(CC(C)CC(C)(C)C)n(O)c(=O)c1 (configuration not stated) (tested in a mixture with another compound)
active: SK-MEL-5 melanoma -1.17% | UACC-62 melanoma -8.65% | LOX IMVI melanoma 7.96% | UO-31 renal 0% | ACHN renal 9.73% | MOLT-4 leukemia -6.44%
inactive: HCT-15 colon 23.8% | HT29 colon 53.2% | SNB-75 CNS 16.7% | SNB-19 CNS 26% | U251 CNS 17.8% | PC-3 prostate 33.9% | SK-MEL-28 melanoma 25.1% | EKVX NSCLC 24.2% | SN12C renal 13.2% | TK-10 renal 75% | CAKI-1 renal 34.3% | A498 renal 62.4% | CCRF-CEM leukemia 11.4%

CS(=O)(=O)c1nccc(-c2c(-c3cccc(OCc4ccccc4)c3)nc3sccn23)n1
inactive: HCT-15 colon 49.4% | HT29 colon 77.9% | SNB-75 CNS 97.5% | SNB-19 CNS 88.6% | U251 CNS 89.1% | PC-3 prostate 66.2% | UACC-62 melanoma 62.4% | LOX IMVI melanoma 28.6% | SK-MEL-28 melanoma 77.1% | SK-MEL-2 melanoma 103% | SN12C renal 76.2% | ACHN renal 95.9% | CAKI-1 renal 44.2% | A498 renal 72.5% | CCRF-CEM leukemia 52.5% | MOLT-4 leukemia 26.5%
active: SK-MEL-5 melanoma 0.137% | UO-31 renal 3.7%

CC(C)C[C@H](NC(=O)Cn1cccc(CNC(=O)c2ccccc2)c1=O)B(O)O
active: HT29 colon -0.24% | SNB-75 CNS -4.6% | SK-MEL-5 melanoma -34.3% | UACC-62 melanoma -17.1% | LOX IMVI melanoma -60.4% | SK-MEL-2 melanoma 7.34% | A498 renal -12.2% | CCRF-CEM leukemia 2.66% | MOLT-4 leukemia -7.9%
inactive: HCT-15 colon 64.7% | SNB-19 CNS 34.1% | U251 CNS 17.2% | PC-3 prostate 35.8% | SK-MEL-28 melanoma 19.4% | UO-31 renal 50.9% | TK-10 renal 16.8% | ACHN renal 24.5%

CCCc1nc(C(C)(C)O)c(C(=O)O)n1Cc1ccc(-c2ccccc2-c2nn[nH]n2)cc1
inactive: HCT-15 colon 101% | HT29 colon 93.6% | SNB-75 CNS 66.9% | SNB-19 CNS 102% | U251 CNS 103% | PC-3 prostate 95.9% | SK-MEL-5 melanoma 110% | UACC-62 melanoma 94.5% | LOX IMVI melanoma 94.7% | SK-MEL-28 melanoma 108% | EKVX NSCLC 106% | SN12C renal 96.4% | UO-31 renal 84.6% | TK-10 renal 96.8% | ACHN renal 93.5% | CAKI-1 renal 92.6% | A498 renal 80.2% | CCRF-CEM leukemia 95.8% | MOLT-4 leukemia 107%

CN1CCN(C2=Nc3ccccc3Oc3ccc(Cl)cc32)CC1
inactive: HCT-15 colon 103% | HT29 colon 88.3% | SNB-75 CNS 59.5% | SNB-19 CNS 104% | U251 CNS 102% | PC-3 prostate 83.8% | SK-MEL-5 melanoma 96.7% | UACC-62 melanoma 98.7% | LOX IMVI melanoma 103% | SK-MEL-28 melanoma 110% | EKVX NSCLC 107% | SN12C renal 100% | UO-31 renal 77.1% | TK-10 renal 89.7% | ACHN renal 93.6% | CAKI-1 renal 81.5% | A498 renal 81.3% | CCRF-CEM leukemia 99.6% | MOLT-4 leukemia 80.3%

O=C(CCCCCCC(=O)Nc1ccccc1)NO
active: HT29 colon 7.15% | U251 CNS -20.1% | SK-MEL-5 melanoma -54.4% | UACC-62 melanoma -42.8% | LOX IMVI melanoma -3.4% | SK-MEL-28 melanoma 5.94% | UO-31 renal -2.53% | TK-10 renal 6.84% | ACHN renal 4.68% | CAKI-1 renal -28.3% | A498 renal -44.9% | MOLT-4 leukemia -5.35%
inactive: HCT-15 colon 33.9% | SNB-75 CNS 18% | SNB-19 CNS 25% | PC-3 prostate 10.4% | EKVX NSCLC 28.8% | SN12C renal 11.7%

OC[C@H]1OC([S-])[C@H](O)[C@@H](O)[C@@H]1O.[Au+] (some centres not stated)
inactive: HCT-15 colon 87.8% | HT29 colon 83.8% | SNB-75 CNS 98.8% | SNB-19 CNS 101% | U251 CNS 61.7% | PC-3 prostate 77.8% | SK-MEL-5 melanoma 68.5% | UACC-62 melanoma 63.3% | LOX IMVI melanoma 50.3% | SK-MEL-28 melanoma 68.9% | EKVX NSCLC 106% | SN12C renal 98.5% | UO-31 renal 99.4% | TK-10 renal 124% | ACHN renal 105% | CAKI-1 renal 108% | A498 renal 174% | CCRF-CEM leukemia 61.5% | MOLT-4 leukemia 75.9%

CCC1NC(=O)c2cc(S(N)(=O)=O)c(Cl)cc2N1 (configuration not stated)
inactive: HCT-15 colon 109% | HT29 colon 109% | SNB-75 CNS 105% | SNB-19 CNS 105% | U251 CNS 96.3% | PC-3 prostate 93.6% | SK-MEL-5 melanoma 104% | UACC-62 melanoma 103% | LOX IMVI melanoma 99.9% | SK-MEL-28 melanoma 121% | EKVX NSCLC 109% | SN12C renal 94% | UO-31 renal 98.8% | TK-10 renal 106% | ACHN renal 108% | CAKI-1 renal 104% | A498 renal 110% | CCRF-CEM leukemia 97.7% | MOLT-4 leukemia 113%

c1ccc(CSc2ncccc2-c2nnc(SCCN3CCOCC3)o2)cc1
inactive: HCT-15 colon 105% | HT29 colon 111% | SNB-75 CNS 79.6% | SNB-19 CNS 115% | U251 CNS 117% | PC-3 prostate 111% | SK-MEL-5 melanoma 102% | UACC-62 melanoma 113% | LOX IMVI melanoma 108% | SK-MEL-28 melanoma 107% | EKVX NSCLC 108% | SN12C renal 114% | UO-31 renal 89.4% | TK-10 renal 118% | ACHN renal 124% | CAKI-1 renal 100% | A498 renal 107% | CCRF-CEM leukemia 103% | MOLT-4 leukemia 103%

From PubChem BioAssay (NCI)
